In all, about 13,000 compounds went through this assay and about 3,200 (25%) showed an effect of 50% or more. The list shows a part of the results.
test system: P. falciparum stage V gametocytes; parameters: BacTiter-Glo ATP luminescence viability of purified stage V gametocytes in 384-well plates, per cent inhibition versus DMSO; conditions: 48 h, 5 µM; inhibitor

Compound	% Inhibition
CC(CCc1ccccc1)NCC(O)c1ccc2c3c(cccc13)S(=O)(=O)N2C (stereo not shown) [TCMDC-131253]	8.689%
Cc1c(-c2ccccc2)ccc2[nH]cc(CC#N)c12 [TCMDC-139748]	49.07%
C#C[C@H]1O[C@@H](n2cnc3c(Nc4cc(Br)cc(C(F)(F)F)c4)ncnc32)[C@H](O)[C@@H]1O [TCMDC-135185]	10.32%
COc1ccc(-c2ccc3c(-c4ccc(F)cc4)cnc(N)c3c2)cn1 [TCMDC-134503]	16.03%
Cc1ccc(-c2nc3ccc(C(=O)NC4CCN(Cc5ccccc5)CC4)cc3[nH]2)cc1 [TCMDC-133073]	5.058%
NC(=O)c1cccc(Nc2nccc(Nc3ccc(Oc4cccc5ccccc45)cc3)n2)c1 [TCMDC-138599]	-18.47%
CC(C)Cn1cc(C2CCN(CCN3CCC(CNC(=O)c4ccc(NC(=O)c5ccc(Cl)cc5)cc4)CC3)CC2)c2ccccc21 [TCMDC-138865]	102.8%
CCOc1cc2c(cc1S(=O)(=O)c1ccc(COc3ccc(C(F)(F)F)cc3)cc1)CCN(C)CC2 [TCMDC-134264]	39.44%
O=C(Nc1ccccc1F)NC1CCN(c2ccnc(Nc3ccc(F)cc3)n2)C1 (stereo not shown) [TCMDC-133603]	-76.2%
O=C(Nc1cccc(-c2cccc(-c3nc4ccccc4[nH]3)c2)c1)Nc1ccc2c(c1)OCO2 [TCMDC-133167]	2.88%
CCN(CC)CCCNc1c2ccccc2nc2ccccc12.Cl [TCMDC-125517]	76.48%
Cc1cc(N/N=C/c2cccc([N+](=O)[O-])c2)c2ccccc2n1 [TCMDC-123977]	89.22%
Oc1ccc(Cc2ccccc2)cc1CNC1CCCCC1 [TCMDC-137598]	6.281%
O=C(/C=C/c1ccc(Cl)c(Cl)c1)NC1CCC(N2CCC(c3c[nH]c4ccc(O)cc34)CC2)CC1 (stereo not drawn) [TCMDC-139812]	98.54%
Cc1nc(N)nc(N)c1CCCOc1ccccc1Cl [TCMDC-137929]	3.372%
Cc1ccc(C)c(CN2CCC(CNC(=O)c3cc4ccc5cccnc5c4[nH]3)CC2)c1 [TCMDC-125280]	17.56%
COc1ccc2cc(-c3nc(-c4c(Cl)cccc4Cl)[nH]c3-c3ccnc(NCCCN4CCCCC4C)c3)ccc2c1 (stereo not shown) [TCMDC-141247]	95.77%
COc1ccccc1C1CC(c2ccccc2)=NN1C(=O)c1ccccc1 (stereo not drawn) [TCMDC-123702]	28.29%
CC1CCN(Cc2ccc(NC(=O)c3cc4ccc5cccnc5c4[nH]3)cc2)CC1 [TCMDC-125282]	-44.42%
CCOC(=O)c1cc(C(=O)NCCCCN2CCC(c3ccc(CC)cc3OCC)CC2)ccc1-c1ccc(C(F)(F)F)cc1 [TCMDC-138755]	83.47%
CCC(C)NS(=O)(=O)c1ccc2nc(Nc3ccc(C)cc3)n(C3CCCCC3C)c2c1 (stereo not drawn) [TCMDC-136231]	-48.39%
O=C(NCCCCN1CCC(c2ccc(C(F)(F)F)cc2C(F)(F)F)CC1)c1ccc(NC(=O)c2ccc(Cl)cc2)cc1 [TCMDC-138343]	-51.81%

Compound	% Inhibition
CC1CN(CCCn2c3ccccc3c3ccc(C(=O)CCCN(C)C)cc32)CC(C)N1 (stereo not shown) [TCMDC-137742]	88.42%
CN(C)CCNCc1cccc(-c2ccc3c(Nc4cc(O)c(Cl)cc4F)ccnc3c2)c1 [TCMDC-138413]	57.17%
c1ccc(-c2cccnn2)cc1 [TCMDC-123929]	-43.62%
CC(C)(C)c1ccc(NC(=O)c2cccc(CN3CCCN(Cc4ccsc4)CC3)c2)cc1 [TCMDC-135992]	-46.34%
Nc1ncnc2occ(-c3ccc(NC(=O)Nc4cc(C(F)(F)F)ccc4F)cc3)c12 [TCMDC-141371]	14.45%
N/C(=N\c1cccc(Cc2ccc([N+](=O)[O-])cc2)n1)Nc1ccccc1 [TCMDC-138952]	90.6%
NC(=O)c1cc(-c2ccccc2)cc2c(C3CCC(NCc4ccccc4)C3)c[nH]c12 (stereo not shown) [TCMDC-136335]	119.1%
COc1ccc(NC(=O)[C@H](CC(C)C)Nc2cc(C)nc(NCc3ccccc3C)n2)cc1 [TCMDC-134909]	-97.01%
CCc1nc2c(N)nc(N)nc2nc1-c1ccc(OC)cc1 [TCMDC-132107]	7.623%
CCOC(=O)C(C#N)NC(=O)C=Cc1ccccc1 (stereo not shown) [TCMDC-131634]	-4.008%
COCC(C)n1c(SCC(=O)Nc2cc(C(F)(F)F)ccc2Cl)nc2ccccc2c1=O (stereo not shown) [TCMDC-125436]	2.32%
Cc1cc(NCCC(=O)NCCOc2ccccc2)nc(NCCc2ccc(F)cc2)n1 [TCMDC-134865]	48.39%
COc1ccc(C2CC(=O)C3=C(C2)NC(C)=C(C(=O)OC(C)C)C3c2c(F)cccc2Cl)cc1OC (stereo not shown) [TCMDC-124040]	34.34%
Clc1ccc(-c2cc3c(NCc4ccncc4)nccc3s2)cc1 [TCMDC-135202]	11.9%
NC(=O)c1ccccc1OCC(=O)Nc1cccc(-c2cccc(-c3nc4ccccc4[nH]3)c2)c1 [TCMDC-132127]	20.22%
COc1ccccc1N1CCN(Cc2c(NC(C)=O)sc(C)c2C)CC1 [TCMDC-124501]	-13.75%
N#Cc1ccc(NC(=Nc2ccccc2Br)N(C2CCCCC2)C2CCCCC2)c(O)c1 [TCMDC-140131]	-34.98%
Cc1cc(=O)c(-c2ccc(Oc3cccc(Cl)c3)cc2)c(C)[nH]1 [TCMDC-137265]	67.32%
O=C1CSc2ccc(CNC3CCN(CCc4c(Cl)cnc5ccc(F)cc45)CC3)nc2N1 [TCMDC-141960]	55.74%
COc1ccc(NC(=O)/C=C/c2ccccc2Cl)cc1OCCN1CCC(NC2CC2)CC1 [TCMDC-140756]	-32.57%
CC1(C)N=C(NC(=O)c2ccc([N+](=O)[O-])cc2)N=C(N)N1OCc1ccc2ccccc2c1 [TCMDC-131580]	48.26%
COc1cc(Cc2cnc(N)nc2N)cc(OCCCCCCN2C(=O)c3ccccc3C2=O)c1OC [TCMDC-138043]	3.318%

Compound	% Inhibition
CC(CCON1C(N)=NC(N)=NC1(C)C)c1ccc(Cl)cc1 (stereo not shown) [TCMDC-131721]	15.12%
Cc1[nH]c2cc(Cl)ccc2c1C1=CCN(CCN2CCOc3c(Br)cccc3C2=O)CC1 [TCMDC-140966]	-20.54%
O=C(NCCCCN1CCC(c2ccc(OC(F)(F)F)cc2)CC1)c1ccc(NC(=O)c2ccc(Cl)cc2)cc1 [TCMDC-138327]	35.48%
Cc1nc(Nc2ccc(F)cc2)nc(N2CCc3ccccc3[C@@H]2C)c1C [TCMDC-141073]	-42.65%
CN(Cc1ccc(C#N)cc1)C1CCN(c2cc(NC(=O)c3ccc(F)cc3)ccn2)CC1 [TCMDC-134978]	9.957%
COc1cc(OCCCCCCON2C(N)=NC(N)=NC2(C)C)cc(OC)c1OC [TCMDC-131371]	3.006%
CCOc1ncccc1CN1CCC(N2CCc3cc(NC(=O)c4ccco4)ccc32)C1 (stereo not shown) [TCMDC-135074]	-21.9%
Cc1ccc(S(C)(=O)=O)cc1/C=C/C(=O)O [TCMDC-139220]	3.947%
CC(C)CCN1CCCN(Cc2ccc(C(=O)Nc3ccc(F)c(F)c3)cc2)CC1 [TCMDC-136391]	89.43%
COCCN1CCN(Cc2ccc(-c3ccc(-c4nc5c(C)cccc5[nH]4)s3)cc2)CC1 [TCMDC-133021]	2.979%
Cc1cnc(C(=O)Nc2ccc(-c3cccc(-c4nc5ccccc5[nH]4)c3)cc2)cn1 [TCMDC-137026]	-17.4%
O=C(Nc1ccc2c(c1)CCC2)N[C@H]1CCN(Cc2ccc(OCCCN3CCCCC3)cc2)C1 [TCMDC-141790]	89.55%
CN1CCN(c2ccnc3ccc(NC(=O)Nc4cccc5c(-c6ccncc6)cccc45)cc23)CC1 [TCMDC-139252]	-0.3523%
O=S(=O)(Nc1cccc(CCN2CCC(N3CCCCC3)CC2)c1)c1ccc(-c2ccccc2)cc1 [TCMDC-134071]	47.75%
O=C(Nc1ccc(-c2oc(C(=O)NCCc3cccc(Cl)c3)cc2-c2ccncc2)cc1)Nc1cccc(Cl)c1 [TCMDC-135809]	-31.28%
COc1ccc2ccc(OC)c(CNCCCCCCNCc3c(OC)ccc4ccc(OC)cc34)c2c1 [TCMDC-137796]	140.1%
COc1ccc(Cl)cc1NC(=O)C(C)N1CCN(S(=O)(=O)c2ccccc2F)CC1 (stereo not drawn) [TCMDC-123567]	-51.26%
Oc1cccc2ccc(Nc3ccccn3)nc12 [TCMDC-125567]	43.59%
Cc1cccc2[nH]c(-c3cccc(-c4ccc(NC(=O)COc5ccccc5C(N)=O)cc4)c3)nc12 [TCMDC-132131]	84.32%
Cc1ccc(Nc2nc3cc(N(C)c4ccnc(Nc5cccc(CS(C)(=O)=O)c5)n4)ccc3o2)cc1 [TCMDC-141956]	-42.21%
